Source: PubChem BioAssay
Sampled rows, rich in hits. Any-hit rate of the full collection: about 6.7%.
Pf Dd2 inh – P. falciparum Dd2 growth inhibition; SYBR Green, 72 h; stronger effect = lower value; activity change, % at 10 µM; 94,000 tested, 2.3% active; in the data active = activity change below about -80%
C diff growth – inhibitors of Clostridium difficile growth | Clostridium difficile clinical isolate growth, OD600, 24 h; stronger effect = lower value | 86,000 tested, 0.25% active | growth activity, negative = inhibition, % at 16 µg/mL (by protocol);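 active = mean growth activity at or below -80% and every replicate also at or below -80%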
T cruzi growth-1 – T. cruzi proliferation inhibition | T. cruzi beta-gal in NIH3T3, GalScreen luminescence, 90 h | inhibition, % at 8.34 µM | 77,000 tested, 5.9% active | AID 624255;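 active = mean inhibition above about 93%, with at least 55% of replicates each passing it, limit read from the data, passing the limit was not always enough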
T cruzi growth-2 – blocks T. cruzi growth in NIH3T3 host cells; AID 651739; T. cruzi beta-gal in NIH3T3, GalScreen luminescence, 90 h; inhibition, % at 8.35 µM; shares compounds with T cruzi growth-1; 5,600 tested, 72% active;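 active = mean replicate inhibition above about 95% and at least 55% of replicates individually reaching it, limit read from the data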
T cruzi growth-3 – blocks T. cruzi growth in NIH3T3 host cells; 5,600 tested, 21% active; inhibition, % at 2.09 µM; shares compounds with T cruzi growth-1; T. cruzi beta-gal in NIH3T3, GalScreen luminescence, 90 h;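 active = mean inhibition above about 95%, with at least 55% of replicates also reaching it, limit read from the data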
NIH3T3 tox – kills mouse NIH/3T3 fibroblasts | shares compounds with T cruzi growth-1 | NIH/3T3 viability, CellTiter-Glo ATP luminescence, 90 h | cytotoxicity (signal decrease), % at 8.35 µM | 5,600 tested, 14% active | AID 651742;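 active = mean signal decrease across replicates above about 35% based on untreated-well scatter, with enough replicates individually passing, limit read from the data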
NIH3T3 tox 2 – cytotoxicity in mouse NIH/3T3 fibroblasts | shares compounds with T cruzi growth-1 | NIH/3T3 viability, CellTiter-Glo ATP luminescence, 90 h | inhibition, % at 24.9 µM | 5,600 tested, 56% active;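 active = mean loss of cell viability signal at or above a set limit, and enough replicates individually reaching it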
Numbers stand for hits; . = inactive; / = no result given.

SMILES	Pf Dd2 inh	C diff growth	T cruzi growth-1	others
C/C=C/c1ccc2c(c1)O[C@@H](CN(C)Cc1cncnc1)[C@@H](C)CN([C@@H](C)CO)S2(=O)=O	.	.	/
COc1cccc(C#Cc2cnc3c(c2)C(=O)N([C@@H](C)CO)C[C@H](C)[C@@H](CN(C)C(=O)C2CCCCC2)O3)c1	-86	.	117	T cruzi growth-2=107;T cruzi growth-3=.;NIH3T3 tox=.;NIH3T3 tox 2=.
COc1ccccc1NC(=O)N1CCCCN2[C@H](CO)[C@H](c3ccc(-c4ccccc4)cc3)[C@@H]2C1	.	.	111.2	T cruzi growth-2=104.9;T cruzi growth-3=.;NIH3T3 tox=.;NIH3T3 tox 2=32.1
C[C@H]1CN([C@@H](C)CO)C(=O)c2cccc(NS(=O)(=O)c3cn(C)cn3)c2O[C@H]1CN(C)C	.	.	.
C[C@H](CO)N1C[C@H](C)[C@@H](CN(C)C(=O)C2CCCCC2)OCCCC[C@H](C)Oc2ccc(NC(=O)Nc3ccc(F)cc3)cc2C1=O	.	.	.
COc1ccccc1-c1ccc([C@@H]2[C@@H](C#N)N(C(=O)c3cccc(F)c3)[C@@H]2CO)cc1	.	.	.
CNC[C@H]1OCCCC[C@H](C)Oc2ccc(NS(=O)(=O)c3ccc(C)cc3)cc2C(=O)N([C@H](C)CO)C[C@@H]1C	.	.	.
CCC(=O)N1[C@H](CO)[C@@H](c2ccc(-c3cccnc3)cc2)[C@@H]1CN(C)C(C)=O	.	.	.
O=C(C[C@H]1CC[C@H]2[C@@H](COC[C@@H](O)CN2Cc2cc(F)ccc2F)O1)N[C@H]1CCN(Cc2ccccc2)C1	.	.	157.6	T cruzi growth-2=.;T cruzi growth-3=.;NIH3T3 tox=.;NIH3T3 tox 2=.
C[C@H](CO)N1C[C@H](C)[C@H](CN(C)C(=O)C2CCCCC2)Oc2cc(Br)ccc2S1(=O)=O	.	.	.
CC=Cc1ccc2n(c1=O)C[C@H]1[C@H](CO)[C@@H](C(=O)NCC)N(C(=O)C3CCOCC3)[C@@H]21 (mixture of isomers)	.	.	.
CN1C(=O)c2cc(NC(=O)c3ccccc3F)ccc2OC[C@H]2O[C@H](CC(=O)NCc3ccc4c(c3)OCO4)CC[C@@H]21	.	.	.
COCC(=O)N1[C@@H](CO)[C@@H](c2ccccc2)C12CN(C(=O)Cc1ccccn1)C2	.	.	/
